A number with no mark means an inactive call. Inconclusive results are not listed. Entries that show only a call come without a potency. The source made the active and inactive calls. Unless noted, calls come from the whole dose curve; as a rule, active = well fitted curve in the direction sought with a large enough effect; inconclusive = small, poorly fitted or top-dose-only effect, or another doubt; inactive = no such curve, though single readings can be large; an effect the other way counts as inactive or inconclusive.
Assays:
[1] = AP1 Signaling Pathway (AID 357; active = well fitted curve in either direction with a large enough effect, not every such curve was filed as active;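 note: ME-180 reporter cells stimulated with EGF at its EC50 level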); settings: ME-180 AP-1-bla reporter, EGF-induced, beta-lactamase ratio, 5 h; at 7.69 µM (top of the series) unless noted
Outline: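 Titration-series screen for positive or negative modulators of EC50 EGF-induced signaling in ME-180 cells carrying an AP-1-driven beta-lactamase reporter. After 5 hours at 37 degrees Celsius, CCF4 460nm/530nm emission ratio gave %Activity; AC50 values derived.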

[2] = molecular target: Cytochrome P450 1A2 (Homo sapiens) (UniProt P05177); assay: p450-cyp1a2 (AID 410; calls by dose curve; note: potency is the fitted concentration of half-maximal effect); settings: recombinant CYP1A2, luciferin-ME demethylation, luminescence; series mostly up to 11.4 µM
Outline: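 20nM CYP1A2, 100uM Luciferin-ME (=Km), 100mM KPO4; cpd 10 min RT; +NADPH regen, 60 min RT; stop/detect 20 min; luminescence. Normalized to furafylline 57 uM = full inhibition.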

[3] = NFAT Signaling Pathway (AID 444; active = well fitted curve in either direction with a large enough effect, not every such curve was filed as active;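 note: carbachol stimulus at about its EC50 of 1 µM final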); settings: Jurkat NFAT-bla M1, carbachol, beta-lactamase ratio, 5 h; at 7.69 µM (top of the series) unless noted
Outline: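 Jurkat cells carrying an NFAT-driven β-lactamase reporter and co-transfected muscarinic M1 receptor were treated with compound plus carbachol (1 uM final, an EC50 level) for 5 h at 37 °C. CCF4 loading followed for 1 h at RT; 460/530 nm ratio gave %activity.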

[4] = Stat Signaling Pathway (AID 446; active = well fitted curve in either direction with a large enough effect, not every such curve was filed as active;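 note: ME-180 cervical cancer cells given 40 pM IL-6 alongside compound; SIE-controlled beta-lactamase reporter measured as 460/530 nm FRET emission ratio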); settings: ME-180 (cervical carcinoma) SIE beta-lactamase reporter, IL-6 stimulated, 5 h; at 7.69 µM (top of the series) unless noted
Outline: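 Normalization used AC90 stimulation (300 pM IL-6) and AC90 inhibition (125 nM pan-JAK inhibitor at 40 pM IL-6). The underlying signal is SIE-driven beta-lactamase in ME-180 cells after 5 h IL-6 exposure with compound.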

[5] = molecular target: Glucocorticoid receptor (Homo sapiens) (UniProt P04150); assay: GR-GFP Redistribution (AID 450;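 active = compounds whose dose series gives a full or clear partial fitted curve of increased nuclear translocation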; note: potency is the fitted concentration of half-maximal effect); settings: U2OS GR-GFP nuclear translocation, laser cytometry, 2 h
[6] = molecular target: Glucocorticoid receptor (Homo sapiens) (UniProt P04150); assay: GR-EFC Redistribution (AID 451; calls by dose curve; note: potency is the fitted concentration of half-maximal effect); settings: CHO-K1 GR-EFC translocation, beta-gal luminescence, 2 h
Outline: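 CHO-K1 cells stably expressing nuclear-localized β-gal enzyme acceptor and GR fused C-terminally to the enzyme donor fragment; ligand-driven nuclear translocation restores β-gal by complementation. Compounds titrated up to 46 uM final, 2 h at 37 °C; luminescence read.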

[7] = molecular target: Mitogen-activated protein kinase 10 (Mus musculus) (UniProt Q61831); assay: JNK3 AlphaScreen Assay (AID 530; active = well fitted curve in either direction with a large enough effect, not every such curve was filed as active;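 note: kinase came from lysate of stimulated human HepG2 cells; signal reports phosphorylation of biotinylated GST-cJun 1-79 at Ser73 with 10 µM ATP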); settings: JNK3 lysate, c-Jun phosphorylation; series mostly up to 57.1 µM
Outline: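 Biotinylated GST-cJun(1-79) served as substrate for JNK3 in HepG2 lysates stimulated with IL-1beta and TNF-alpha. ATP was 10 uM final, pH 7.6. Ser73 phosphorylation was quantified by AlphaScreen (680 nm excitation).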

[8] = molecular target: 3',5'-cyclic-AMP phosphodiesterase 4B (Homo sapiens) (UniProt Q07343); assay: qHTS Assay for Inhibitors of PDE-IV (AID 607; active = well fitted activation curve with a large enough effect in the main read-out, with a control signal flat, not every such curve was filed as active); settings: HEK293 ACTOne CNG channel cells, membrane potential fluorescence; series mostly up to 22.9 µM
Outline: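 HEK293 ACTOne cells with CNG channel (1000/well), endogenous PDE4; membrane potential dye, compounds up to 22.9 uM final. Fluorescence Ex 535/Em 590; RO 20-1724 (100 uM final) as reference.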

[9] = molecular target: Cytochrome P450 2D6 (Homo sapiens) (UniProt P10635); assay: qHTS Assay for Inhibitors and Substrates of Cytochrome P450 2D6 (AID 891); settings: recombinant CYP2D6, luciferin-ME EGE luminescence; series mostly up to 11.4 µM;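 note: luciferin methyl ether substrate demethylated by CYP2D6 with NADPH regeneration; nearly all actives have a fitted effect of over 60% in size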
Outline: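 Luminescent read-out of luciferin formed by 5 nM human CYP2D6 demethylating 30 uM Luciferin-ME EGE (Km level) over 60 min at room temperature after NADPH regeneration addition. Data normalized to full inhibition by 1.43 uM quinidine.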

[10] = molecular target: Guanine nucleotide-binding protein G(i) subunit alpha-1 (Homo sapiens) (UniProt P63096); assay: qHTS Assay for Inhibitors of RGS12 GoLoco Motif Activity (Green Fluorophore) (AID 879); settings: Galphai1/FITC-RGS12 GoLoco peptide, fluorescence polarization; series mostly up to 57.1 µM;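 note: negative values mean loss of peptide binding seen as reduced polarization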
Outline: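 A drop in FITC polarization marked displacement of the FITC-tagged RGS12 GoLoco peptide (10 nM) from Gαi1 (50 nM). Compounds were incubated 10 min at room temperature in Tris pH 7.5 buffer containing 150 mM NaCl, 0.1 mM GDP and 0.05% NP40; unlabeled peptide titration served as control.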

[11] = molecular target: Cytochrome P450 3A4 (Homo sapiens) (UniProt P08684); assay: qHTS Assay for Activators of Cytochrome P450 3A4 (AID 885); settings: recombinant CYP3A4, Luciferin-PPXE luminescence, 60 min; series mostly up to 57.1 µM; note: nearly all actives have a fitted effect of over 65% in size
Outline: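 Human CYP3A4 dealkylates Luciferin-PPXE to luciferin, which luciferase detection converts to light. Substrate was at its KM (25uM), buffer 200mM KPO4, reaction 60 min at RT.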

[12] = qHTS Assay for Identification of Small Molecule Agonists for Thrombopoietin (TPO) Signaling Pathway (AID 917); settings: TPO signaling pathway reporter cells, agonist qHTS; series mostly up to 38.5 µM
Outline: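 Luciferase reporter (Glycoprotein IIb promoter) in IL-3-deprived Ba/F3 cells carrying human TPO receptor; compounds co-added with 26 pM TPO, incubated 24 h, 37 C. Steadylite luminescence measured after 10 min.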

[13] = molecular target: Muscarinic acetylcholine receptor M1 (Rattus norvegicus) (UniProt P08482); assay: qHTS Assay for Antagonists of Acetylcholine Muscarinic M1 Receptor: Kinetic Measurement of Intracellular Calcium Response (AID 943); settings: M1-expressing cells, kinetic intracellular calcium fluorescence; series mostly up to 35.3 µM;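 note: Fluo-4 calcium signal as peak divided by basal fluorescence over 4 min; nearly all actives have a fitted effect of over 75% in size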
Outline: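 Read-out: peak over basal Fluo-4 fluorescence, kinetic at 1 Hz for 4 min after EC80 carbachol (100 nM final). Rat M1-CHO cells, dye loaded 1 h at 37C, compound added 10 min before agonist.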

[14] = molecular target: Muscarinic acetylcholine receptor M1 (Rattus norvegicus) (UniProt P08482); assay: qHTS Assay for Antagonists of Acetylcholine Muscarinic M1 Receptor: Measurement of IP-One Response (AID 944); settings: CHO-M1 cells, IP-One HTRF, antagonist mode; series mostly up to 46.1 µM; note: nearly all actives have a fitted effect of over 75% in size
Outline: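 Read-out: HTRF competition between d2-IP1 and Eu-cryptate anti-IP1 antibody, emission 620 and 665 nm. Stimulus was carbachol, EC80 (200 nM), for 30 min in M1-CHO cells (rat receptor), after 10 min compound pre-treatment.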

[15] = molecular target: Pyruvate kinase (Leishmania mexicana) (UniProt Q27686); assay: qHTS Validation Assay for Inhibitors of Leishmania Mexicana Pyruvate Kinase (AID 945); settings: purified L. mexicana pyruvate kinase, enzyme activity, E451W mutant enzyme; series mostly up to 57.5 µM
Outline: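 Substrate mix (0.5 mM PEP, 0.1 mM ADP, 7 mM MgCl2, 50 mM KCl, pH 7.2 imidazole) received compound by pin tool, then 0.2 nM LmPYK E451W. After 1 h at room temperature, PKLight was added and luminescence measured.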

[16] = molecular target: Pyruvate kinase PKM (Homo sapiens) (UniProt P14618); assay: qHTS Assay for Activators of Human Muscle Pyruvate Kinase (AID 954; active = well fitted curve in the direction sought with a large enough effect, not every such curve was filed as active); settings: purified human muscle pyruvate kinase, luciferase-coupled luminescence, 1 h; series mostly up to 57.5 µM
Outline: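 Compound pinned into substrate mix (0.5 mM PEP, 0.1 mM ADP), then 0.1 nM PKM2 added; 1 h, RT. Stop/detection luciferase reagent added, luminescence read. Normalized to no-inhibition and no-enzyme or reference-inhibitor controls.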

[17] = molecular target: Alpha-galactosidase A (Homo sapiens) (UniProt P06280); assay: Counterscreen for Glucocerebrosidase Inhibitors: qHTS Assay for Human alpha-Galactosidase at pH 4.5 (AID 992); settings: purified enzyme, fluorogenic substrate; series mostly up to 76.9 µM
Outline: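 Steps: enzyme (2 nM final), then compound across 0.7 nM to 77 uM, then 80 uM fluorogenic galactopyranoside substrate; incubate 20 min at room temperature; quench at pH 10; measure fluorescence at 365/440 nm.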

[18] = molecular target: alpha-glucosidase (Oryza sativa, rice) (UniProt Q653V4); assay: Counterscreen for Glucocerebrosidase Inhibitors: qHTS Assay for Rice alpha-Glucosidase at pH 5.0 (AID 997); settings: rice alpha-glucosidase enzyme activity; series mostly up to 76.9 µM
Outline: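 Endpoint fluorogenic assay at pH 5.0: compounds (0.7 nM to 77 uM) titrated against 4 nM rice enzyme and 400 uM 4-MU-alpha-glucoside for 20 min at room temperature; NaOH/glycine stop, read ex 365/em 440 nm, Hill-fitted AC50.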

Glucocorticoid receptor (Homo sapiens), sequence (P04150 whole entry, looked up, the tested form may be a part): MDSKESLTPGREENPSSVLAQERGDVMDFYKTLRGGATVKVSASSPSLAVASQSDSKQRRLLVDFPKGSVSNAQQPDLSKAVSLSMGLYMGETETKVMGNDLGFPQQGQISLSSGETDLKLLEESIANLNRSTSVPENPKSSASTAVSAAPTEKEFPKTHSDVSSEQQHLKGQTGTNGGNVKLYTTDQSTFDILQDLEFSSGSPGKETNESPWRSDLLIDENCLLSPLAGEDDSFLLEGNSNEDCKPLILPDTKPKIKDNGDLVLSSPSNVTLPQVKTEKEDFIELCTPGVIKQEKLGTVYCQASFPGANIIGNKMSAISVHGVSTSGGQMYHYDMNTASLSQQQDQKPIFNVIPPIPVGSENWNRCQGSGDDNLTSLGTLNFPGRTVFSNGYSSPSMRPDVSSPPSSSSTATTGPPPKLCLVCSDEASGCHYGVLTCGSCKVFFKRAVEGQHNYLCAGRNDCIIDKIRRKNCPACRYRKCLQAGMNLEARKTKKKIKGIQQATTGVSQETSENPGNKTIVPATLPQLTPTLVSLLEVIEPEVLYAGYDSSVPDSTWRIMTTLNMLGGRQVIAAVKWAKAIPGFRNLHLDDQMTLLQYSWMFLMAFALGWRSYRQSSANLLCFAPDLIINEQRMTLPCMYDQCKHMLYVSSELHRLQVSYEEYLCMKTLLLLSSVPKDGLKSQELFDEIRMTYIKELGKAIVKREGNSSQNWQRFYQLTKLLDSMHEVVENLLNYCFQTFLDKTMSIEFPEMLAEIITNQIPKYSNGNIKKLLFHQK
3',5'-cyclic-AMP phosphodiesterase 4B (Homo sapiens), sequence (Q07343 whole entry, looked up): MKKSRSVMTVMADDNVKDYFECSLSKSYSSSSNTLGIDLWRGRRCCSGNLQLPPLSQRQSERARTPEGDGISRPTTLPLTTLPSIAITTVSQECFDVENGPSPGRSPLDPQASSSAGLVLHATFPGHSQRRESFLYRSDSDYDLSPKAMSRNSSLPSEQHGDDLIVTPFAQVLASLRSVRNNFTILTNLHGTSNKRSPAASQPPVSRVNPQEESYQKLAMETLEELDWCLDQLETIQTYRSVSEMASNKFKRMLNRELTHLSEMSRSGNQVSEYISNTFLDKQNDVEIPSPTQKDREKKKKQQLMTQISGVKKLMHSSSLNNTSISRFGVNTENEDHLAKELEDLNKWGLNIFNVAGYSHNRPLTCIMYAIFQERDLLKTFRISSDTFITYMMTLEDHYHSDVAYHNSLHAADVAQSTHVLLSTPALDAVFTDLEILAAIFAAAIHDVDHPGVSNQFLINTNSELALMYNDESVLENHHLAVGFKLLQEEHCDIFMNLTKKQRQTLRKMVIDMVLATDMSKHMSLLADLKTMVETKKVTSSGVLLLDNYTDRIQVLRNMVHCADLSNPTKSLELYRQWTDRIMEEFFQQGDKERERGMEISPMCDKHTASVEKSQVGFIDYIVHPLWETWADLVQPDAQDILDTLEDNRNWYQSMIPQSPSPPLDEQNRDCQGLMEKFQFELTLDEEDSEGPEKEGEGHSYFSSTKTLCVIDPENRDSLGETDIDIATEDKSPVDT
Muscarinic acetylcholine receptor M1 (Rattus norvegicus), sequence (P08482 whole entry, looked up): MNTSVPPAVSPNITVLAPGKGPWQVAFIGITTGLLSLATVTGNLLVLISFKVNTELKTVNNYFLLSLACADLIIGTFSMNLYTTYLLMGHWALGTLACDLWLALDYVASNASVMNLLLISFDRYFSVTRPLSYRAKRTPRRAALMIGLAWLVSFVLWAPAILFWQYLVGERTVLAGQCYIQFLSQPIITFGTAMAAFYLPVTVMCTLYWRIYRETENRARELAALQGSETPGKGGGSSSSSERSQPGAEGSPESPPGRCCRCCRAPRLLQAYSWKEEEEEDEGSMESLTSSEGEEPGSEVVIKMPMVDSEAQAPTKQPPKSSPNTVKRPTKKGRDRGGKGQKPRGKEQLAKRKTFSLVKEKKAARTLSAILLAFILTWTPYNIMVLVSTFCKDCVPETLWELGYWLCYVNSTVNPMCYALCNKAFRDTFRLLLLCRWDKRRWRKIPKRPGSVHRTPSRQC
Cytochrome P450 1A2 (Homo sapiens), sequence (P05177 whole entry, looked up): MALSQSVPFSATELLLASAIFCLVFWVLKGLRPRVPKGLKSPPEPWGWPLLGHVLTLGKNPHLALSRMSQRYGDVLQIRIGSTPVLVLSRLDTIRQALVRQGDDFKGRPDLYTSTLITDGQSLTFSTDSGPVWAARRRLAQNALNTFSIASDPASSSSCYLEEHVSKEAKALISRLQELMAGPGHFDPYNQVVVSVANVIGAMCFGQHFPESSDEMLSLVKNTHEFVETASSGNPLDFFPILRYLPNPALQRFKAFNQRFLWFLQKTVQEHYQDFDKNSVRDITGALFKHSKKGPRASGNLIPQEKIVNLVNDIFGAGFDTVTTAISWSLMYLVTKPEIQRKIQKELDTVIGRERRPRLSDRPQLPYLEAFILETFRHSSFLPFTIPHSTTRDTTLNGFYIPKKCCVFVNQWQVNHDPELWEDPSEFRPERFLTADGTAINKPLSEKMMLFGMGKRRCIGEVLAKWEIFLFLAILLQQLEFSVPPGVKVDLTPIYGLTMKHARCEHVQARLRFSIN
Cytochrome P450 3A4 (Homo sapiens), sequence (P08684 whole entry, looked up): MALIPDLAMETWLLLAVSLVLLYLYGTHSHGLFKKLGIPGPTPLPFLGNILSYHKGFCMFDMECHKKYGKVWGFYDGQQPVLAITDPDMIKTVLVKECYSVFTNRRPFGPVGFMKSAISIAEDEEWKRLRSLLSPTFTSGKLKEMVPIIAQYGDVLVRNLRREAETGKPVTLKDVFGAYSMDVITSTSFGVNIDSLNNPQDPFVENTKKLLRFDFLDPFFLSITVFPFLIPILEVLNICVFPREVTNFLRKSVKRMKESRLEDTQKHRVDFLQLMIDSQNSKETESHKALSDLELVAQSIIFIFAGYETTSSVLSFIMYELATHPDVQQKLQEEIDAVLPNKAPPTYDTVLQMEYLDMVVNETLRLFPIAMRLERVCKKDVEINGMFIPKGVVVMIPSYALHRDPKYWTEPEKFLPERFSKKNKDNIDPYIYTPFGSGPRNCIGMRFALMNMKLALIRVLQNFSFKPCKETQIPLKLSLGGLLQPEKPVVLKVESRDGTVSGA
Pyruvate kinase (Leishmania mexicana), sequence (Q27686 2-499 E452W): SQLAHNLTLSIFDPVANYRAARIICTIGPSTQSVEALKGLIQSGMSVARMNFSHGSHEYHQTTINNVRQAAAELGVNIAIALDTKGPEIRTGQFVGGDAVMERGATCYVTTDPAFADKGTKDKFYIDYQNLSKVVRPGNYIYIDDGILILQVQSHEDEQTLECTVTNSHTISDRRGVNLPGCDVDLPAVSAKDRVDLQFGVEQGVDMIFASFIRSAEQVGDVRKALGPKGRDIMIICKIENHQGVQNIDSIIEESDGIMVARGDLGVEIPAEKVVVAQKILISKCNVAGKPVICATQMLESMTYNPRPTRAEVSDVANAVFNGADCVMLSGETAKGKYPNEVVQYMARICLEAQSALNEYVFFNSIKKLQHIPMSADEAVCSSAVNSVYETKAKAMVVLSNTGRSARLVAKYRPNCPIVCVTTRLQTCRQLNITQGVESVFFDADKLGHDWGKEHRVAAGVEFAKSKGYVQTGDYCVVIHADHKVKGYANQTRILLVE
Cytochrome P450 2D6 (Homo sapiens), sequence (P10635 whole entry, looked up): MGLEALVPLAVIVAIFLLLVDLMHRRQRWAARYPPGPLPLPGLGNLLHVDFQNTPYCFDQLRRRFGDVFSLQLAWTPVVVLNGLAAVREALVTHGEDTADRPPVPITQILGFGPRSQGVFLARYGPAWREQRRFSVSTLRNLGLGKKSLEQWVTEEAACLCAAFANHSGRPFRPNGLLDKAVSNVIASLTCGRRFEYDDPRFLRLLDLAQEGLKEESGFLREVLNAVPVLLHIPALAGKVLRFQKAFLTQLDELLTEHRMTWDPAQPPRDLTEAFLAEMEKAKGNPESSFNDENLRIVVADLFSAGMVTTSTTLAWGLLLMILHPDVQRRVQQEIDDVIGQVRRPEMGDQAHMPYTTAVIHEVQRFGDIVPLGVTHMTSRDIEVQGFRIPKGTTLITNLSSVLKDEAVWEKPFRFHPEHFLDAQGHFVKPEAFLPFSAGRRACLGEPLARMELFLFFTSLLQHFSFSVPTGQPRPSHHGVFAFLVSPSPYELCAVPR
Guanine nucleotide-binding protein G(i) subunit alpha-1 (Homo sapiens), sequence (P63096 whole entry, looked up): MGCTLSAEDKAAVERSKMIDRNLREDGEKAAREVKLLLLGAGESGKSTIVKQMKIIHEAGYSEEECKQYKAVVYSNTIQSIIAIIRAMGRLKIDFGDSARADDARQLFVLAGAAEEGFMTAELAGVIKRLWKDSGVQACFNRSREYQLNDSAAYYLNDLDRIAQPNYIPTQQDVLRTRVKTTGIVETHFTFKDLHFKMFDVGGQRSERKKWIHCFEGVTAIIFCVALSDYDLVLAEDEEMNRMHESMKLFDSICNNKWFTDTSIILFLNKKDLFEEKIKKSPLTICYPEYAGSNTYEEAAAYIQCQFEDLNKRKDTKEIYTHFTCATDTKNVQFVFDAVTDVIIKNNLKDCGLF
Pyruvate kinase PKM (Homo sapiens), sequence (P14618 whole entry, looked up): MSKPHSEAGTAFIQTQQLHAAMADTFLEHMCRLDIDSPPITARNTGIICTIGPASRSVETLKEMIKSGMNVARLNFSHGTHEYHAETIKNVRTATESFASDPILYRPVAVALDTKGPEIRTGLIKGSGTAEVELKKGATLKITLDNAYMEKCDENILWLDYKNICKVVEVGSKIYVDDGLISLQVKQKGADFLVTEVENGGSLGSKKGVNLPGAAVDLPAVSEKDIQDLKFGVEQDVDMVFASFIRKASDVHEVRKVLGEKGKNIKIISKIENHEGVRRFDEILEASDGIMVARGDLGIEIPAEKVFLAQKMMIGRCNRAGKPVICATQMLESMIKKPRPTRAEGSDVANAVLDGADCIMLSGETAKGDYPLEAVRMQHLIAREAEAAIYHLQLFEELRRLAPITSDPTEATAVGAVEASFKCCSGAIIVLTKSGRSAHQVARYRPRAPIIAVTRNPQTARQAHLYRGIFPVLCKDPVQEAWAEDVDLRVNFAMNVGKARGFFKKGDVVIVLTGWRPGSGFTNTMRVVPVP

Row | Structure (SMILES) | activity change, negative = inhibition [1] | Potency [2] | activity change, negative = inhibition [3] | activity, negative = inhibition [4] | Potency [5] [µM] | Potency [6] [µM] | Potency [7] | outcome [8] | Potency [9] | outcome [10] | Potency [11] | outcome [12] | Potency [13] | Potency [14] | outcome [15] | outcome [16] | outcome [17] | outcome [18]
1 | CC(C)[C@@]1(NC(=O)[C@@H]2C=C3c4cccc5[nH]cc(c45)C[C@@H]3N(C)C2)O[C@]2(O)[C@H]3CCCN3C(=O)[C@H](Cc3ccccc3)N2C1=O | -14% [at 38 µM] | 10 µM (active) | 4.28% [at 38 µM] | 8.76% [at 38 µM] | > 46 | > 46 | inactive | inactive | inactive |  |  |  |  |  |  |  |  | 
2 | C=CCN1CC[C@]23c4c5ccc(O)c4O[C@@H]2/C(=N/NC(=O)c2ccccc2)CC[C@@]3(O)[C@H]1C5 | -2.73% [at 38 µM] | inactive | -2.19% [at 38 µM] | -23.6% [at 38 µM] | > 46 | > 46 | inactive | inactive |  | inactive | inactive | inactive | inactive | inactive | inactive | inactive | inactive | inactive

— PubChem BioAssay (NCATS)
